# Results published in PubChem BioAssay (Tox21).
# “And” between values parts separate entries of the source, which are not always exact repeats. Equal values may be shown once. Values without a mark were called inactive. Records with an inconclusive call do not appear. Where a call stands in place of a potency, no number is given. The source made the active and inactive calls. The call rests on the fitted dose curve.
# Assays:
# [1] = target: Acetylcholinesterase (Homo sapiens) (UniProt P22303); assay: Acetylcholinesterase (AChE) small molecule antagonists: colormetric cell-based qHTS assay (AID 1347395); further: nearly all actives have a fitted effect of over 30% in size; further: potency means the concentration at half of the fitted maximal effect
# Acetylcholinesterase (Homo sapiens), sequence (P22303 whole entry, looked up): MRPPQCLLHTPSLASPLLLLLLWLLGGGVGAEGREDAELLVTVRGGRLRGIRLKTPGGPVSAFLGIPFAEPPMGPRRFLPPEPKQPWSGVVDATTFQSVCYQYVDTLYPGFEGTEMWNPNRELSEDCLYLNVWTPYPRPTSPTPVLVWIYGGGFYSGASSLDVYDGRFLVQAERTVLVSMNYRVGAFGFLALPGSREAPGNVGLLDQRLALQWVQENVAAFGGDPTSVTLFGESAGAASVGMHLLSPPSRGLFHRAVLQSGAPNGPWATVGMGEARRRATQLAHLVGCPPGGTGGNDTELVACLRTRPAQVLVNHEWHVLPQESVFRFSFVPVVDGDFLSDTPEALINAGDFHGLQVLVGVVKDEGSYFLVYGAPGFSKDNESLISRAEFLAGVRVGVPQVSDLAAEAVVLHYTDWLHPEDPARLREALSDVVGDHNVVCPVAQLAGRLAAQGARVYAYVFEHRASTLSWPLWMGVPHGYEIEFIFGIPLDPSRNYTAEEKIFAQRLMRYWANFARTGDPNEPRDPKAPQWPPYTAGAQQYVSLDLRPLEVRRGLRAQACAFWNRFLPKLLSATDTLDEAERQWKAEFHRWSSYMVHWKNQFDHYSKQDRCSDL
# Procedure, shortened: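 Cells (SH-SY5Y, 2,000 per well) are seeded and left overnight at 37 C. Compound is added for 30 min, then DTNB and acetylthiocholine for a further 90 min at 37 C before absorbance-based thiocholine detection.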
# [2] = target: Acetylcholinesterase (Homo sapiens) (UniProt P22303); assay: Acetylcholinesterase (AChE) small molecule antagonists: enzyme-based qHTS assay (AID 1347397); settings: Potency: AChE enzyme activity inhibition; outcome: AChE enzyme activity inhibition; further: nearly all actives have a fitted effect of over 55% in size; further: potency means the concentration at half of the fitted maximal effect
# Procedure, shortened: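 Recombinant human AChE (50 mU/mL) preincubated with compound 30 min at room temperature; acetylthiocholine plus DTNB then added, and thiocholine formation read colorimetrically after 10 min at room temperature. DMSO served as vehicle control.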
# [3] = target: Acetylcholinesterase (Homo sapiens) (UniProt P22303); assay: Acetylcholinesterase (AChE) small molecule antagonists: fluorescence cell-based qHTS assay (AID 1347398); settings: Potency: AChE activity; outcome: AChE activity; further: nearly all actives have a fitted effect of over 50% in size; further: potency means the concentration at half of the fitted maximal effect
# Procedure, shortened: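 SH-SY5Y cells (2000/well), attached overnight, incubated with compound 30 min at 37 C. Acetylthiocholine plus Thiolite Green then added for 40 min at room temperature. Thiocholine fluorescence (Ex/Em 490/520 nm) reports cellular AChE activity.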
# [4] = target: Acetylcholinesterase (Homo sapiens) (UniProt P22303); assay: Acetylcholinesterase (AChE) small molecule antagonists: enzyme-based qHTS assay with human liver microsomes (AID 1347399); settings: Potency: qHTS inhibition; outcome: qHTS inhibition; further: nearly all actives have a fitted effect of over 60% in size
# Procedure, shortened: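 Recombinant human AChE (50 mU/mL in the enzyme mix) and human liver microsomes (0.25 mg/mL final) were preincubated with compound and NADPH (0.25 mg/mL final) for 30 min at 37 C. Acetylthiocholine/DTNB was then added; thiocholine was read colorimetrically after 10 min at room temperature.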
SMILES,Potency [1],Potency [2],Potency [3],Potency [4],outcome [1],outcome [2],outcome [3],outcome [4]
C=C/C(C)=C/C/C=C(\C)CCC=C(C)C,inactive,inactive,inactive,inactive,,,,
O=C(NCc1ncc(C(F)(F)F)cc1Cl)c1c(Cl)cccc1Cl,inactive,inactive,inactive,inactive,,,,
O=c1[nH]cnc2c1ncn2[C@H]1CC[C@@H](CO)O1,inactive,inactive,inactive,inactive,,,,
CCCCCCCCOc1ccc(C(=O)c2ccccc2)c(O)c1,inactive,inactive,inactive,inactive,,,,
CC(=O)NCCO,inactive,inactive,inactive,inactive,,,,
Nc1ccc2c(c1)C(=O)c1ccccc1C2=O,inactive,inactive,inactive,inactive,,,,
CCCCCCCOC(C)=O,inactive,inactive,inactive,inactive,,,,
NC(=O)/N=N/C(N)=O,63.5 µM (active),71.2 µM (active),7.12 µM (active) and 31.7 µM (active),inactive,,,,
O=C1Nc2ccccc2C1(c1ccc(O)cc1)c1ccc(O)cc1,inactive,inactive,inactive,inactive,,,,
CCCCC/C=C\C/C=C\CCCCCCCC(=O)O,inactive,inactive,inactive,inactive,,,,
CCc1ccc(Br)cc1,inactive,inactive,inactive,inactive,,,,
CCCC(C)CCC(C)=O (stereo not given),inactive,inactive,inactive,inactive,,,,
CCCCC(CC)COP(=O)(OCC(CC)CCCC)OCC(CC)CCCC (stereo not given),inactive,inactive,inactive,inactive,,,,
O=C(O)CCC(=O)c1ccc(-c2ccccc2)cc1,inactive,inactive,inactive,inactive,,,,
Cc1ccc2c(n1)Oc1ccc(C(C)C(=O)OCC(=O)N(C)C)cc1C2 (stereo not given),15.5 µM (active) and 12.3 µM (active),15.5 µM (active),4.9 µM (active),inactive,,,,
Cc1ccc(N(C)C)cc1,inactive,inactive,inactive,inactive,,,,
Cc1cc(NC(=O)C2=C(O)c3ccccc3S(=O)(=O)N2C)no1,inactive,inactive,inactive,inactive,,,,
Nc1nc2c(ncn2CCC(CO)CO)c(=O)[nH]1,inactive,inactive,inactive,inactive,,,,
CCOC(=O)c1cccc(N)c1,,,,,inactive,inactive,inactive,inactive
Nc1ccccc1S(=O)(=O)O,inactive,inactive,inactive,inactive,,,,

SMILES,Potency [1],Potency [2],Potency [3],Potency [4],outcome [1],outcome [2],outcome [3],outcome [4]
Nc1ccc2cc(S(=O)(=O)O)ccc2c1,inactive,inactive,inactive,inactive,,,,
N[C@@H](Cc1c[nH]c2ccc(O)cc12)C(=O)O,inactive,inactive,inactive,inactive,,,,
CC(C)(C)NC(N)=O,inactive,inactive,inactive,inactive,,,,
C/C=C(\C)C(=O)OCCc1ccccc1,inactive,inactive,inactive,inactive,,,,
CC(C)(C)NC(=O)[C@H]1CC[C@H]2[C@@H]3CC[C@H]4NC(=O)C=C[C@]4(C)[C@H]3CC[C@]12C,inactive,inactive,inactive,inactive,,,,
C[Si]1(C)N[Si](C)(C)N[Si](C)(C)N1,inactive,inactive,inactive,inactive,,,,
CCCCC[C@H](O)/C=C/[C@H]1[C@H](O)CC(=O)[C@@H]1C/C=C\CCCC(=O)O,inactive,inactive,inactive,inactive,,,,
O=C1C(c2[nH]c3ccccc3c2O)=Nc2ccccc21,inactive,inactive,inactive,inactive,,,,
C=CC(=O)OCC1CC2CC1C1CCC(COC(=O)C=C)C21 (stereo not given),inactive,inactive,inactive,inactive,,,,
CC(C)[C@@H]1CC[C@@H](C)C[C@H]1O,inactive,inactive,inactive,inactive,,,,
O=C(CN1CCNCC1)NC1CCCCC1,inactive,inactive,inactive,inactive,,,,
CC(=O)O[C@]1(C(C)=O)CC[C@H]2[C@@H]3C=C(C)C4=CC(=O)CC[C@]4(C)[C@H]3CC[C@@]21C,inactive,inactive,inactive,inactive,,,,
C/C=C/C=N/NC(=O)c1ccncc1,inactive,inactive,inactive,inactive,,,,
C=C(C)[C@@H]1CC=C(C)C(=O)C1,inactive,inactive,inactive,inactive,,,,
CC1=CC[C@H](CC=O)C1(C)C,inactive,inactive,inactive,inactive,,,,
COP(=O)(OC)OC(c1ccc(Cl)cc1)P(=O)(OC)OC (stereo not given),inactive,inactive,inactive,inactive,,,,
CCCC1C(CC)=CC(CC)=CN1c1ccccc1 (stereo not given),inactive,inactive,inactive,inactive,,,,
COC(=O)Cc1cccc2ccccc12,inactive,inactive,inactive,inactive,,,,
O=C(OCc1ccccc1)c1ccccc1,inactive,inactive,inactive,inactive,,,,
NNC(=O)OCc1ccccc1,inactive,inactive,inactive,inactive,,,,

SMILES,Potency [1],Potency [2],Potency [3],Potency [4],outcome [1],outcome [2],outcome [3],outcome [4]
C=CC(=O)OCCC#N,inactive,inactive,inactive,inactive,,,,
C=CC(C)(CCC=C(C)C)OC(=O)/C=C/c1ccccc1 (stereo not given),inactive,inactive,inactive,inactive,,,,
CO[Si](CCCNCCN)(OC)OC,inactive,inactive,inactive,inactive,,,,
BrCc1cccc(Oc2ccccc2)c1,inactive,inactive,inactive,inactive,,,,
NNS(=O)(=O)c1ccc(Oc2ccc(S(=O)(=O)NN)cc2)cc1,inactive,inactive,inactive,inactive,,,,
CC1(C)S[C@@H]2[C@H](NC(=O)C(C(=O)O)c3ccccc3)C(=O)N2[C@H]1C(=O)O (stereo not given in full),inactive,inactive,inactive,inactive,,,,
CCOC(=O)C1=C(C)NC(C)=C(C(=O)OC)C1c1cccc([N+](=O)[O-])c1 (stereo not given),inactive,inactive,inactive,inactive,,,,
O=C1CC2CC1C1CCCC21 (stereo not given),inactive,inactive,inactive,inactive,,,,
COc1ccc2nc(S(=O)Cc3ncc(C)c(OC)c3C)[nH]c2c1 (stereo not given),inactive,inactive,inactive,inactive,,,,
CC(C)=CCOC(=O)c1ccccc1,inactive,inactive,inactive,inactive,,,,
CN1CCN(C2Cc3ccccc3Sc3ccc(Cl)cc32)CC1 (stereo not given),inactive,inactive,inactive,inactive,,,,
CCCCCCCCCCCCCCCCCC(=O)OCC(CC)CCCC (stereo not given),inactive,inactive,inactive,inactive,,,,
Nc1ncnc2c1ncn2[C@@H]1O[C@H](CO)[C@@H](O)[C@H]1O,inactive,inactive,inactive,inactive,,,,
C=CC(=C)CCC=C(C)C,inactive,inactive,inactive,inactive,,,,
COc1ccc(C(C)=O)cc1,inactive,inactive,inactive,inactive,,,,
CC(C)=CC(=O)C=C(C)C,inactive,inactive,inactive,inactive,,,,
NS(=O)(=O)c1ccc(NC(=O)CCC(=O)O)cc1,inactive,inactive,inactive,inactive,,,,
COc1cc(C)cc(O)c1,inactive,inactive,inactive,inactive,,,,
NC(=O)Nc1nc2ccccc2[nH]1,inactive,inactive,inactive,inactive,,,,
O=S(=O)(O)C(F)(F)F,inactive,inactive,inactive,inactive,,,,
